The source of these data is PubChem BioAssay AID1903 (Southern Research Specialized Biocontainment Screening …, 2009).

Each structure is given as a SMILES string. About 1,200 (0.39%) of roughly 310,000 compounds were called active. A selection follows. Measured potencies and affinities stand elsewhere. A number with no mark means an inactive call. The rule behind the calls is not given here.

For this assay, the target named is Large T antigen (Simian virus 40) (UniProt P03070). Nature of the assay: SV40 large T antigen inhibitors, biochemical (AID 1903). The following applies: SV40 large T antigen ATPase/helicase inhibition assay; at 20 µM; hits give high values.
Chain of Large T antigen (Simian virus 40) (P03070 whole entry, looked up): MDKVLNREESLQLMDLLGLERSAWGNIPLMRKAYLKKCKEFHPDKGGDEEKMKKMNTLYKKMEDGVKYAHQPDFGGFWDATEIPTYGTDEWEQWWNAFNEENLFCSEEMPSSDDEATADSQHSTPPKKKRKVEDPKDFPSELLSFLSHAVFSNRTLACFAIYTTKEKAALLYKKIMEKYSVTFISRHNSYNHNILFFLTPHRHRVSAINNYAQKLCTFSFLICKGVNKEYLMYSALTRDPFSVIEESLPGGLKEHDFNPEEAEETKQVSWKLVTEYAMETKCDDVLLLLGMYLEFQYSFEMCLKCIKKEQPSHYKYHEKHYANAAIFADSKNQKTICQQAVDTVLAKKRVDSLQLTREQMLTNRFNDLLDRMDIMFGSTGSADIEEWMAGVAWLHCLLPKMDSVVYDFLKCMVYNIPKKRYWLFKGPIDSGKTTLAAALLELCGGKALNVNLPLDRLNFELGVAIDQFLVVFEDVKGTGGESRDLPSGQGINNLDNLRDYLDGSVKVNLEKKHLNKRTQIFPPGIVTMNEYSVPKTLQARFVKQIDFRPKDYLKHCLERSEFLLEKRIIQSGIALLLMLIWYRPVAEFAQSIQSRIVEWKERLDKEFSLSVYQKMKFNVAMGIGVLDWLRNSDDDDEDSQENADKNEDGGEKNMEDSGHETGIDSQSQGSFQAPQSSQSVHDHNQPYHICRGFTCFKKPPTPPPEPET
For the compound `CC(C(N)=O)N1c2cccc3cccc(c23)S1(=O)=O` (stereo not given), the inhibition was 5.84%. To `Cc1cc(C)c(OCC(=O)Nc2ccccn2)c([N+](=O)[O-])c1` belongs 4.36%; to `COCCCNC(=O)c1ccc2c(=O)n(Cc3ccc(OC)cc3)c(=O)[nH]c2c1`, 17.4%; to `COc1ccc(CCNC(=O)CNC(=O)Cn2cnc3sc(C)c(C)c3c2=O)cc1OC`, -8.68%. As for `COc1ccc(Nc2c(C)cccc2C)cc1`, the figure is -1.03%. As for `COc1ccc(Nc2ccc(Nc3ccc(OC)cc3)nn2)cc1`, the figure is 10.9%; as for `O=C(O)CC1c2ccccc2CCN1S(=O)(=O)c1ccccc1` (stereo not given), 16.2%; as for `CCOCCc1nnc(NC(=O)Cc2ccc(Br)cc2)s1`, 4.12%.

With `O=C(Cc1n[nH]c(=O)[nH]c1=O)N/N=C/c1cccc(O)c1`, the inhibition was 9.95%. To `Cc1ccc(Oc2nc3ccccc3n3c(C)nnc23)c(C)c1` belongs 1.35%; to `CCN(CC(=O)NC(=O)NC1CCCC1)Cc1ccccc1`, 14.2%.

On to `COc1ccc(-c2nc3cnccn3c2Nc2ccc3c(c2)OCO3)cc1`, for which the inhibition is 21.4%.

For the compound `COc1cc(-c2nc3cnccn3c2Nc2ccc(C)cc2)ccc1O`, the inhibition was 37%. To `c1cn2c(Nc3ccc4c(c3)OCCO4)c(-c3ccc(N4CCOCC4)cc3)nc2cn1` belongs 29.1%. As for `Fc1ccc(-c2nc3cnccn3c2NC2CCCC2)cc1`, the figure is 3.13%. To `Cc1ccc(-c2nc3cnccn3c2Nc2ccc3c(c2)OCO3)cc1` belongs 25.3%; to `c1ccc(-c2nc3cnccn3c2Nc2ccc3c(c2)OCCO3)cc1`, 9.23%. Regarding `Clc1ccc(-c2nc3cnccn3c2NC2CCCC2)cc1`, the inhibition is 8.26%. As for `COc1cc(-c2nc3cnccn3c2Nc2ccc(C(C)C)cc2)ccc1O`, the figure is 9.43%; as for `CC(=O)c1c(C)[nH]c(C(=O)OCc2c(F)cccc2Cl)c1C`, 20.8%. To `CN(C)C(=O)c1cn(-c2ccccc2)nc1-c1cc2ccccc2o1` belongs 0.09%; to `CCCC1CCC(c2ccc(/C(N)=N/O)cc2)CC1` (stereo not given), 4.39%; to `CC(=O)NC(N1CCCCC1)C(F)(F)C(F)(F)C(F)(F)C(F)F` (stereo not given), -2.22%.

Turning to `Cc1c(Cl)cccc1NC(=S)N(CCCN1CCOCC1)Cc1cccs1`, the inhibition was 3.79%.

As to `Oc1ccc(-c2nc3ncccn3c2Nc2ccc3c(c2)OCCO3)cc1`, the inhibition is 13.3%. As for `Clc1ccc(-c2nc3ncccn3c2Nc2ccc3c(c2)OCO3)cc1`, the figure is 7.55%; as for `CC(C)OC(=O)/C(=C/c1ccc2c(c1)c1ccccc1n2C)NC(=O)c1ccccc1`, 3.18%; as for `COc1ccc2c(c1)-c1nc(/N=C/c3c(O)ccc4ccccc34)sc1CC2`, 23.1%.

Regarding `COc1ccc2c(c1)-c1nc(/N=C/c3ccc(O)cc3)sc1CC2`, the inhibition was 15.8%.

As for `Cn1nc(-c2ccccc2)cc1NC(=O)C1CCCCC1`, the inhibition is 5.74%.

Take `Nc1ccc(C(=O)c2cccs2)cc1`: the inhibition is 6.86%.

For `Cc1ccc(C(=O)c2cc(C)sc2N)cc1`, the inhibition was 19.1%. For `CSC1=NSC2=NC(=O)/C(=C/c3coc4ccc(O)cc4c3=O)C(=N)N12`, the inhibition was 17.7%. To `CCSC1=NSC2=NC(=O)/C(=C\c3coc4ccccc4c3=O)C(=N)N12` belongs 28.2%. As to `CC(C)CSC1=NSC2=NC(=O)/C(=C\c3coc4ccccc4c3=O)C(=N)N12`, the inhibition was 13.7%. To `CSC1=NSC2=NC(=O)/C(=C/c3coc4ccccc4c3=O)C(=N)N12` belongs 12.2%. As for `N=C1/C(=C/c2coc3ccccc3c2=O)C(=O)N=C2SC(c3ccco3)=NN12`, the figure is 51.6%; as for `N=C1/C(=C\c2coc3ccccc3c2=O)C(=O)N=C2SC=CN12`, 34.7%. As to `COc1ccccc1N1CCN(C(=O)c2oc3ccc(F)cc3c2C)CC1`, the inhibition was -1.49%. To `Cc1ccc(SC(CC(=O)c2ccc(C)cc2)C(=O)O)cc1` (stereo not given) belongs 19.4%; to `O=C(CC(Sc1ccc(Br)cc1)C(=O)O)c1ccc(F)cc1` (stereo not given), 7.72%; to `COc1ccc(C2=NN(Cc3ccccc3)C3C(=O)NC(=O)C23)cc1` (stereo not given), 4.68%. Consider `CN1C(=O)C2C(c3ccc(N(C)C)cc3)NN(Cc3ccccc3)C2C1=O` (stereo not given), for which the inhibition is 19.9%. To `CCOC(=O)N1CCN(c2cc(=O)n(-c3ccc(OC)cc3)c(=O)[nH]2)CC1` belongs -2.27%; to `Cc1ccccc1CNC(=O)Cn1ccc2cc(S(=O)(=O)N3CCCCCC3)ccc21`, 5.82%.

For the compound `O=C(COC(=O)c1ccc(CO)cc1)Nc1ccc(OC(F)F)cc1`, the inhibition was -2.98%. As to `Cc1nnc(NC(=O)CCS(=O)(=O)c2ccccc2)s1`, the inhibition was 19.4%. As for `Cn1c(CO)nc2cc(N)ccc21`, the figure is 24.9%; as for `Nc1ccc2c(c1)nc(Cc1ccccc1)n2CCO`, 32.4%; as for `Cn1ccnc1Sc1cc(Cl)ccc1[N+](=O)[O-]`, 1.59%. On to `CCOC(=O)C1=NN(C(C)=O)C2(CC(=O)N(c3ccc(C)c(C)c3)C2=O)C1` (stereo not given), for which the inhibition was 10.2%. As for `O=C(NCC1CCCO1)C1CCN(C2CCN(C3CCCCCC3)CC2)CC1` (stereo not given), the figure is 6.53%. With `CSc1nc(C)c(CCOCc2ccc(F)cc2)c(=O)[nH]1`, the inhibition is 6.59%. As to `COc1ccccc1N1C(=O)CC(Sc2nc(C)cc(C)n2)C1=O` (stereo not given), the inhibition was 5.59%. As for `COc1ccccc1N1C(=O)C2CC(C)=C(C)CC2C1=O` (stereo not given), the figure is 6.96%; as for `CCCCOc1ccc(C2(C)NC(=O)NC2=O)cc1` (stereo not given), 3.93%; as for `COc1ccc(S(=O)(=O)N(CC(=O)NCc2ccncc2)c2ccc(C)cc2)cc1OC`, 7.04%. For `CN(CC(=O)Nc1ccc(F)cc1)C(=O)COC(=O)Cc1cccs1`, the inhibition was 8.61%. As for `O=C(C1=NN[C@@H]2C(=O)N(c3cccc(F)c3)C(=O)[C@H]12)C(c1ccccc1)c1ccccc1`, the figure is 1.36%; as for `Cn1cc(C(=O)c2cccc(Cl)c2)cc1/C=N\O`, -2.98%. To `CC(=O)c1ccc(OC(=O)CN2C(=O)c3ccccc3C2=O)cc1` belongs 14.1%; to `O=C(NC(=S)N1CCN(c2ccc(F)cc2)CC1)c1cccs1`, 1.9%; to `O=S(=O)(c1cccs1)N1CCN(c2ccccc2)CC1`, 1.66%. As for `O=C(CCC(=O)N1CCN(c2cccc(Cl)c2)CC1)c1cccs1`, the figure is 1.82%; as for `O=S(=O)(c1cccs1)N1CCN(c2ccc(Cl)cc2)CC1`, 2.25%. Turning to `S=C(NCCc1ccccc1)N1CCCC1`, the inhibition is 7.81%. As for `Oc1ccccc1N1CCN(C(=S)NCCc2ccccc2)CC1`, the figure is 7.92%; as for `CC(=O)c1ccc(N2CCN(C(=O)CCC(=O)c3cccs3)CC2)cc1`, 4.57%; as for `O=C(NC(=S)N1CCCCC1)c1cccs1`, 9.19%. To `CN1CCN(CCc2nc3cc(NC(=O)COc4ccc([N+](=O)[O-])cc4)ccc3n2C)CC1` belongs 16.7%. As for `O=C(NCC1CCCO1)c1cn(-c2ccccc2)nc1-c1ccc(F)cc1` (stereo not given), the figure is 27.6%; as for `COc1cc(S(=O)(=O)N2CCOCC2)cc(C(=O)c2nccn2C)c1OC`, -1.37%.

Turning to `CN(C(=O)COC(=O)CNC(=O)c1ccc(C(C)(C)C)cc1)c1c(N)n(Cc2ccccc2)c(=O)[nH]c1=O`, the inhibition is 6.23%. As for `COc1cnc(-c2ccccn2)nc1Oc1cccc(Cl)c1`, the figure is 30.5%. To `Cc1cccc(NC(=O)CN2C(=O)N/C(=C\c3cccn3-c3cccc(C(=O)O)c3)C2=O)c1` belongs 3.89%.

Take `Cc1ccc(-n2cccc2/C=C2/NC(=O)N(CC(=O)Nc3cccc(C)c3)C2=O)cc1`: the inhibition was 10.3%. As for `COC(=O)C1CCN(Cc2ccc(C)cc2)CC1`, the figure is 3.14%.

Take `N#C/C(=C/Nc1ccccc1F)S(=O)(=O)c1ccc(Cl)cc1`: the inhibition is -5.3%. To `COc1ccc(-c2cnnn2-c2ccc(NC(=O)/C=C/c3ccc(OC)c(OC)c3)cc2)cc1` belongs 4.37%; to `CC(Oc1ccc(Cl)cc1Cl)C(=O)NCCCN(C)C` (stereo not given), 13.2%; to `O=C(O)c1ccc(-c2ccc(OS(=O)(=O)c3ccccc3F)cc2)cc1`, -2.26%.

Turning to `O=C(O)Cc1ccc(O)c(F)c1`, the inhibition is 11.8%. Take `CC(=O)Nc1ccc(S(=O)(=O)N2CCN(Cc3cccnc3)CC2)cc1`: the inhibition was 0.357%.

On to `Cc1scc(C(=O)NNC(=S)NCC2CCCO2)c1-c1ccccc1` (stereo not given), for which the inhibition was 11.4%. To `CN=c1scc(C)n1/N=C/c1ccc(O)c(O)c1O` belongs 7.3%; to `CN=c1scc(-c2cccs2)n1/N=C/c1ccccc1O`, 6.26%. As for `CCN=c1scc(-c2ccco2)n1/N=C/c1ccc(OC)c(O)c1`, the figure is 19.6%. To `CN=c1scc(C)n1/N=C/c1ccc2c(c1)OCO2` belongs 11.5%; to `Cc1nnc(C)n1/N=C/c1ccc(O)cc1`, -1.45%.

For the compound `CCN=c1scc(-c2ccco2)n1/N=C/c1ccc(O)cc1`, the inhibition was 11.2%. As for `CC1Oc2ccccc2N(CC(=O)N2CCCC2)C1=O` (stereo not given), the figure is 2.95%. As for `O=C1Cn2c(nc3ccccc32)N1c1ccccc1F`, the figure is 5.32%.

Take `Cc1cc[n+](CC(=O)Nc2ccccc2)cc1`: the inhibition is -1.49%. With `COc1ccc(Nc2nc(N)c([N+](=O)[O-])c(NCc3ccccc3)n2)cc1`, the inhibition is 2.61%. For the compound `CCCC12CN(C(=O)c3ccc(OC)cc3)CC(C)(CN(C(=O)c3ccc(OC)cc3)C1)C2=O`, the inhibition is 14.8%. To `COc1ccc(CONc2ncnc3nonc23)cc1[N+](=O)[O-]` belongs 24.5%. To `O=c1cc(-c2ccc(O)cc2)oc2cc(O)cc(O)c12` belongs 5.06%; to `O=c1cc(-c2ccccc2)oc2cc(O)cc(O)c12`, 3.39%. Regarding `O=c1c(O)c(-c2cc(O)c(O)c(O)c2)oc2cc(O)cc(O)c12`, the inhibition was 14.3%. As for `O=c1c(O)c(-c2ccc(O)cc2)oc2cc(O)cc(O)c12`, the figure is 2.71%.

A word on the inhibition: it is the drop in the measured response relative to a control, in per cent.
